The results in this text go back to PMC7819943, “Rice protein-binding microarrays: a tool to detect cis-acting elements near promoter regions in rice”.

Over roughly 68,000 sequences, “fluorescence intensity (a.u.)” has its median near 9,100; the highest 2% begin near 16,000. This is one part of a sample in which the highest values are shown more often than they occur.

OsWRKY34, sequence (Q0JBA9 entry or part of it): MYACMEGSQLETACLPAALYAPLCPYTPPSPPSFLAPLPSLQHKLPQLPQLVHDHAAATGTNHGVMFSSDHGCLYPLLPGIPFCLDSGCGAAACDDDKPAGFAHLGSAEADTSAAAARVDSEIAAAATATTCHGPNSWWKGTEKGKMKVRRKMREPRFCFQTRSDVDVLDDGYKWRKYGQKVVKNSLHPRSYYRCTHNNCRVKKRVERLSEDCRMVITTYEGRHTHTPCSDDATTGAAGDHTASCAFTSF

In the assay the target is OsWRKY34 (Oryza sativa, UniProt Q0JBA9 1-250). Kind of assay: protein-binding microarray (RPBM); PBS, 2% BSA, 51.3 ng/ul salmon testes DNA, 50 uM zinc acetate, 200 nM TF, 25 C, 1 h; high values mean tight binding. Conditions: protein: recombinant; tags: N-terminal polyhistidine and DsRed monomer fusion (pET32a); label: CyDye5-dUTP incorporated in the synthesized complementary strand; 3' TTTTT single-stranded linker to array surface; dsDNA, one strand shown. The essentials:
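Transcription factors were each fused at the N-terminus to a polyhistidine tag plus DsRed and expressed in E. coli BL21-CodonPlus before Ni–NTA purification. Binding to a double-stranded custom Agilent array was carried out with 200 nM protein at 25 °C for 1 h in PBS, 2% BSA, salmon testes DNA and 50 µM zinc acetate. The binding signal is per-feature fluorescence intensity, in arbitrary units, on an Axon 4000B scanner.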
As to “CTCCGACGACCCCACCGTGCCCACCCCGACCGCCGTCTCGCGGAGTCACCTAGTGCAG”, the binding signal was 9650 fluorescence intensity (a.u.). As to “TTCTCTACATTGTTCATTTAGTATTTTTTTCTTTTCATTTCGGAGTCACCTAGTGCAG”, the binding signal is 10700 fluorescence intensity (a.u.).

Take “ACTAGGGTTCTCTTCTCACTCCATCGCTAGCGGCGGCTCACGGAGTCACCTAGTGCAG”: the binding signal is 8340 fluorescence intensity (a.u.). For the sequence “TCCACCTTTTCATCAATATAGTCATGCATTAATACAGTCACGGAGTCACCTAGTGCAG”, the binding signal is 8670 fluorescence intensity (a.u.). In the case of “ATTCCTATATTTTTCCTATGTTTTGTAATCCTCTGTTTTACGGAGTCACCTAGTGCAG” it was 12600 fluorescence intensity (a.u.). For “ATCATTTGTCTCGCGACGAAAACTTGCGTTGACCACCCACCGGAGTCACCTAGTGCAG”, the binding signal is 17500 fluorescence intensity (a.u.). Consider “GTTTTAAAATGGTTGACACCGTTGACTTTTTAGCACGTGTCGGAGTCACCTAGTGCAG”, for which the binding signal is 30100 fluorescence intensity (a.u.). In the case of “GGGGTGACATTTCAATTGTTTTTCTCTTATATTTGTAATCCGGAGTCACCTAGTGCAG” it was 20100 fluorescence intensity (a.u.); in that of “CGGCTAGGGTTTGTTTTTCTTTTCTTTTTTTCCTTTTCTTCGGAGTCACCTAGTGCAG”, 14300 fluorescence intensity (a.u.); in that of “TTGGTTCGGTTTTTTCTGCCCGCGTCGGTTTTTGTCTCACCGGAGTCACCTAGTGCAG”, 20100 fluorescence intensity (a.u.). In the case of “GCGCGCGGGTGAGGAGGAGGAGGGGATGGGGAGGGGCCCGCGGAGTCACCTAGTGCAG” it was 17700 fluorescence intensity (a.u.); in that of “TTTTTTCGGTGTTTTTCTTTTTGTTTCTTTTCGCTTCGCTCGGAGTCACCTAGTGCAG”, 12700 fluorescence intensity (a.u.); in that of “TTTTCAACCTTATATTGTCATTGTCCGTCAACTTGGCTTGCGGAGTCACCTAGTGCAG”, 8970 fluorescence intensity (a.u.). Regarding “TTCCTATGTTTTTCCTGTGTTTTGTAATTCTCTGTTTTACCGGAGTCACCTAGTGCAG”, the binding signal was 10600 fluorescence intensity (a.u.).

Consider “TTGCTTCCTTTGTCCTTACTGACATTATTACCTCAGAGACCGGAGTCACCTAGTGCAG”, for which the binding signal was 8870 fluorescence intensity (a.u.). In the case of “CTGATTATACCATTGTTTTCGTTGCAACTAAATCTTGATACGGAGTCACCTAGTGCAG” it was 9280 fluorescence intensity (a.u.); in that of “TTACTTGTACTGTTTGACTATTCGTCTTATTCCAAAAAAACGGAGTCACCTAGTGCAG”, 8820 fluorescence intensity (a.u.). Take “ACTTTTAAACCCATGTTTTACCATTCATCTTAATAAAAAACGGAGTCACCTAGTGCAG”: the binding signal is 8840 fluorescence intensity (a.u.). In the case of “TTTGTTTCTTGTTCTAGAGGGTTTCCTAAGGTGTTTAGGACGGAGTCACCTAGTGCAG” it was 9940 fluorescence intensity (a.u.); in that of “AGCAGAGATTTTTACCACGTGTCTCAACAAATAGCCACATCGGAGTCACCTAGTGCAG”, 8050 fluorescence intensity (a.u.); in that of “CATGGGCTAATGTCCTTTTTTTATATATTTTTTTTGCCCTCGGAGTCACCTAGTGCAG”, 8990 fluorescence intensity (a.u.). As to “TGTAAGCTTATGTGTCATCTTTCTTTGTTTGTGAAGAACCCGGAGTCACCTAGTGCAG”, the binding signal is 8190 fluorescence intensity (a.u.).

In the case of “GGCTGCTATATTGACCTTGCTCTTATTCCTTCATTCAATTCGGAGTCACCTAGTGCAG”, the binding signal is 10500 fluorescence intensity (a.u.). With “ACTCCTCTTCTCTTCATTTTCTTCTTCCCCTGTGCTTCTCCGGAGTCACCTAGTGCAG”, the binding signal is 10900 fluorescence intensity (a.u.). As for “TCTTGGGCTTGGGCCTTTGCTATTGTATTGGGTTGGGCCTCGGAGTCACCTAGTGCAG”, the binding signal was 8400 fluorescence intensity (a.u.).

For “CCTGACGTGCTTCACCTCACCTGCTCATTTTTTATTTCCCCGGAGTCACCTAGTGCAG”, the binding signal is 17300 fluorescence intensity (a.u.).

Regarding “CTGCCGGCTGCTCAATTTATTCCCTTGCTGTTTCATTTCGCGGAGTCACCTAGTGCAG”, the binding signal was 45500 fluorescence intensity (a.u.).

Consider “CTTTCTTGCAATTTTGGTCTTCTTTCCTTTTGATTTGGTTCGGAGTCACCTAGTGCAG”, for which the binding signal is 9200 fluorescence intensity (a.u.). For “CCTCTTTATTCCATTAGCTTTTTTCATCTTCTGCTCCATCCGGAGTCACCTAGTGCAG”, the binding signal was 10500 fluorescence intensity (a.u.). The value for “AGTAGCATTTGTTGACTTGTTGTATTCTTCTAGCCTTTTTCGGAGTCACCTAGTGCAG” was 13800 fluorescence intensity (a.u.); that for “CGCCCCTTGATTCGCCTCGTTTTTTCTTTTCCCTTTTTTTCGGAGTCACCTAGTGCAG” was 9920 fluorescence intensity (a.u.); that for “CCTTGCCTAGTCGCTGCTGCTGTTTATAAATTTCAACTCCCGGAGTCACCTAGTGCAG” was 8810 fluorescence intensity (a.u.). As to “CTTTTTCCTTGCAATCGTGATTCTTTTTTTTTTCCCTTTTCGGAGTCACCTAGTGCAG”, the binding signal was 17400 fluorescence intensity (a.u.). In the case of “GAGCATTGGGTTGGGCCTTCCTTTCTTGTATTCGGCTTCTCGGAGTCACCTAGTGCAG” it was 16500 fluorescence intensity (a.u.); in that of “ATTCCTTGTTGGTAACTGTACCCAGGGGCGGGTCCAACGTCGGAGTCACCTAGTGCAG”, 8270 fluorescence intensity (a.u.); in that of “CACGATGATTGTTGCTGCACCATAGTCTCCATGTGTGTACCGGAGTCACCTAGTGCAG”, 8410 fluorescence intensity (a.u.). For “TGTTTGCACCTTATTACGGTTCTGCGCGCTCTCTCTCTCGCGGAGTCACCTAGTGCAG”, the binding signal is 8560 fluorescence intensity (a.u.). The value for “ATACTTAATTAATCATTCGCTAATGGACCACTCTGTTTTCCGGAGTCACCTAGTGCAG” was 8430 fluorescence intensity (a.u.). For “CCATTGTGTCATTCAGTTATTGTTACTTTCAGTTGTTCTACGGAGTCACCTAGTGCAG”, the binding signal was 12200 fluorescence intensity (a.u.). In the case of “GTCTCTCTCACCGTCTCCGTGCTCCTCCGCCGCCCAAGGGCGGAGTCACCTAGTGCAG” it was 12900 fluorescence intensity (a.u.); in that of “GCAAGGTGTACCCGCAGTTCTCACGGTTACCACCATTTTCCGGAGTCACCTAGTGCAG”, 8430 fluorescence intensity (a.u.). On to “TGCACCGCGCGCAGGGTAGGGTGGGCGTCCTTGCCATTGTCGGAGTCACCTAGTGCAG”, for which the binding signal was 8740 fluorescence intensity (a.u.).
